Screening data from PubChem.
Avidin bead fluor: avidin bead compound fluorescence profile | Avidin beads, compound fluorescence 488/530 nm, flow cytometry; stronger effect = higher value | fluorescence (KMESF) at 10 µM | hit rate 0.38% among 220,000; in the data active = fluorescence above about 47
RGS16-Gao HTS: modulates binding between human RGS16 and Galphao; AID 1441; hit rate 0.38% among 220,000; bead-based flow cytometry RGS16-Galphao binding, fluorescence; actives lie on both sides; O15492+P09471; binding response (% of control), % at 10 µM;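 note: Galphao activated by GDP with aluminum fluoride before binding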
GSH bead fluor: compound fluoresces at 488/530 nm on GSH beads; hit rate 0.25% among 190,000; fluorescence (KMESF) at 10 µM; GSH beads flow cytometry, compound fluorescence 488/530 nm; stronger effect = higher value; AID 1776; in the data active = fluorescence above about 89;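 note: glutathione beads carrying GST-tagged Bcl family fusion proteins plus one bare bead set; values are compound well signal with DMSO vehicle wells as background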
RGS8-Gao: regulators of human RGS8-Galphao interaction; AID 1423; multiplexed bead flow cytometry, RGS8-Galphao binding; actives lie on both sides; hit rate 0.34% among 220,000; response (percent of control binding), % at 10 µM; in the data active = response below about 60% or above about 140%; inactive = in between;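 note: Galphao activated as the GDP aluminium fluoride complex binding bead-coupled RGS8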
Target sequence (P09471 whole entry, looked up): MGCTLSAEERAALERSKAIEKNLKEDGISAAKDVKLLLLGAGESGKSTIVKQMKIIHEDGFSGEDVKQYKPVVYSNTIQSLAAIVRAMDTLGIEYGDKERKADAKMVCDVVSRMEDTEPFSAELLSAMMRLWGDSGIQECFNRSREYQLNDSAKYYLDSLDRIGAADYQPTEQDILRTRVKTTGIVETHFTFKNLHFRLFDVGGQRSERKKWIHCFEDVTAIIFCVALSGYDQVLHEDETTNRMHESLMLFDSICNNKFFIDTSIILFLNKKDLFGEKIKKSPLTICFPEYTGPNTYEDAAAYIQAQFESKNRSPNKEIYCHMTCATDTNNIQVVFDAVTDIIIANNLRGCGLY
RGS7-Gao reg: modulates binding of RGS7 to human Galphao. AID 1439. P09471. binding response (% of control), % at 10 µM. Multiplexed bead flow cytometry; actives lie on both sides. hit rate 0.35% among 220,000; in the data active = binding response below about 49% or above about 150%; inconclusive = no clear call, values can overlap the other calls; inactive = in between;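 note: fluorescent Galphao held in activated GDP-AlF4 state binding bead-coupled RGS7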
RGS4-Gao reg: modulates binding of RGS4 to human Galphao; P09471; Multiplexed bead flow cytometry; actives lie on both sides; binding response (% of control), % at 10 µM; hit rate 0.33% among 220,000; AID 1415; in the data active = binding response below about 49% or above about 150%; inactive = in between;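 note: fluorescent Galphao activated with aluminum fluoride binding bead-coupled RGS4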
RGS-Gao: RGS4-Galphao interaction regulator (human); RGS4–Galpha-o binding response, % at 10 µM; hit rate 99% among 1,600; multiplexed bead flow cytometry, RGS–Galpha-o binding; shares compounds with RGS16-Gao HTS;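 note: fluorescently labeled Galpha-o bound to GDP with aluminium fluoride binding biotinylated RGS beads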
Avidin counter: counter-screen: compounds disrupting biotin binding to avidin beads | shares compounds with RGS16-Gao HTS | streptavidin beads, fluorescein-biotin binding, flow cytometry | inhibition, % at 10 µM | 1,700 tested, under 10 active | AID 1783;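 active = inhibition above 50%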;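 note: median green fluorescence of gated singlet beads compared with DMSO control wells; 0% = DMSO wells and 100% = complete loss of bead fluorescence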
RGS8-Gao confirm: RGS8-Galphao interaction regulation, single point confirmation; shares compounds with RGS16-Gao HTS; bead-based flow cytometry RGS8-Galphao binding, fluorescence; actives lie on both sides; binding response (% of control), % at 10 µM; hit rate 3% among 1,700; AID 1836; in the data active = binding response below about 72% or above about 130%; inactive = in between;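 note: Galphao activated as GDP AlF4 complex before binding bead RGS8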
RGS7-Gao confirm: confirmation of regulators of human RGS7-Galphao interaction; hit rate 7.8% among 1,700; shares compounds with RGS16-Gao HTS; response (percent of control binding), % at 10 µM; bead-based flow cytometry RGS7-Galphao binding; actives lie on both sides; AID 1837; in the data active = response below about 75% or above about 130%; inactive = in between;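 note: fluorescent Galphao activated with GDP and aluminum fluoride binding bead-coupled RGS7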
RGS16-Gao conf: RGS16-Galphao interaction regulation, single point confirmation. shares compounds with RGS16-Gao HTS. bead-based flow cytometry, RGS16-Galphao binding; actives lie on both sides. response (% of control binding), % at 10 µM. hit rate 4% among 1,700; in the data active = response below about 74% or above about 130%; inactive = in between;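 note: Galphao activated as the GDP aluminium fluoride complex binding bead-coupled RGS16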
RGS4-Gao confirm: RGS4-Galphao interaction regulation, single point confirmation; shares compounds with RGS16-Gao HTS; RGS4-Galphao binding, multiplexed bead flow cytometry; actives lie on both sides; binding response (% of control), % at 10 µM; hit rate 4% among 1,700; in the data active = binding response below about 74% or above about 130%; inactive = in between
RGS19-Gao conf: RGS19-Galphao interaction regulation, single point confirmation | shares compounds with RGS16-Gao HTS | bead-based flow cytometry RGS19-Galphao binding; actives lie on both sides | AID 1841 | response (percent of control binding), % at 10 µM | hit rate 5% among 1,700; in the data active = response below about 50% or above about 160%; inactive = in between;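 note: 100% = no compound control and 0% = blank background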
Target sequence (P09471 whole entry, looked up): as above
Target sequence (P49795 whole entry, looked up): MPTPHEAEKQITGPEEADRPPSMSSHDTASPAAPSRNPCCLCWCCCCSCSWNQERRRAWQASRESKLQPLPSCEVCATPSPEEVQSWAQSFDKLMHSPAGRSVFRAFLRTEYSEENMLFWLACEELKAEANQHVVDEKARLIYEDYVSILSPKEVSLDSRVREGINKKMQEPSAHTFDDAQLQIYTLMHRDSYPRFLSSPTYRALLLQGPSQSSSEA
* = called active by the depositor; [ ] = remark or other dose. Compounds with a hit are over-represented: about 1.2% of the library has one in this group of screens. Unless noted, the rule behind the calls is not given here.

For COc1ccc(-c2cnnn2-c2ccc(NC(=O)c3ccc(S(=O)(=O)N4CCCCC4)cc3)cc2)cc1 the results were Avidin bead fluor -2, RGS16-Gao HTS 14, GSH bead fluor 10, RGS8-Gao 25*, RGS7-Gao reg 21*, RGS4-Gao reg 22*, Avidin counter 0, RGS8-Gao confirm 100, RGS7-Gao confirm 99, RGS16-Gao conf 98, RGS4-Gao confirm 99 and RGS19-Gao conf 103.
For COc1ccc(OC)c(CCNC(=O)Cn2sc3nc(C)cc(C)c3c2=O)c1 the results were Avidin bead fluor 3, RGS16-Gao HTS 17*, GSH bead fluor 15, RGS8-Gao 74, RGS7-Gao reg 92, RGS4-Gao reg 92, RGS-Gao 92*, Avidin counter 3, RGS8-Gao confirm 52*, RGS7-Gao confirm 71*, RGS16-Gao conf 6.5*, RGS4-Gao confirm 69* and RGS19-Gao conf 8.8*.
Cc1ccc(-c2nnc(SCC(=O)N3CCCC3)o2)cc1C was read as Avidin bead fluor 31, RGS16-Gao HTS 100, GSH bead fluor 25, RGS8-Gao 101, RGS7-Gao reg 98 and RGS4-Gao reg 100.
`COc1ccc(NC(=O)Nc2cc(C)ccc2OC(F)F)c(OC)c1` gave GSH bead fluor 33, Avidin counter 0, RGS8-Gao confirm 81, RGS7-Gao confirm 72*, RGS16-Gao conf 80, RGS4-Gao confirm 78 and RGS19-Gao conf 71.
Screening COc1ccc(C(CCNCc2ccc(OC(C)C)cc2)C(C)C)cc1 (stereo unspecified) returned Avidin bead fluor -2, RGS16-Gao HTS -5.3*, RGS8-Gao 8.9*, RGS7-Gao reg inconclusive, RGS4-Gao reg -9.6*, Avidin counter 0, RGS8-Gao confirm 102, RGS7-Gao confirm 90, RGS16-Gao conf 94, RGS4-Gao confirm 94 and RGS19-Gao conf 77.
CCn1c(C(=O)N2CCCC(C(=O)O)C2)cc2sccc21 (stereo unspecified) was read as Avidin bead fluor 4, RGS16-Gao HTS 24*, GSH bead fluor 64, RGS8-Gao 71, RGS7-Gao reg 93, RGS4-Gao reg 93, RGS-Gao 93*, Avidin counter -1, RGS8-Gao confirm 105, RGS7-Gao confirm 104, RGS16-Gao conf 109, RGS4-Gao confirm 102 and RGS19-Gao conf 114.
COc1ccc(NC(=O)c2ccc(COc3ccccc3Br)o2)cc1OC was read as Avidin bead fluor 33, RGS16-Gao HTS 100, GSH bead fluor 14, RGS8-Gao 99, RGS7-Gao reg 94 and RGS4-Gao reg 96.
`CC(C)(C)OC(=O)N1CCC(c2cc(=O)n3[nH]c(-c4ccc(Cl)cc4)cc3n2)CC1` gave Avidin bead fluor 0, RGS16-Gao HTS 6, GSH bead fluor 23, RGS8-Gao 47*, RGS7-Gao reg 44*, RGS4-Gao reg 33*, Avidin counter -2, RGS8-Gao confirm 102, RGS7-Gao confirm 95, RGS16-Gao conf 101, RGS4-Gao confirm 99 and RGS19-Gao conf 88.
`NC(=O)c1ccc(C23CC4CC(CC(C4)C2)C3)o1` gave Avidin bead fluor 13, RGS16-Gao HTS 202*[activator], GSH bead fluor 6, RGS8-Gao 118, RGS7-Gao reg 96, RGS4-Gao reg 101, RGS-Gao 101*, Avidin counter -1, RGS8-Gao confirm 110, RGS7-Gao confirm 100, RGS16-Gao conf 108, RGS4-Gao confirm 99 and RGS19-Gao conf 90.
For O=C(CSc1nn(-c2ccc(F)cc2)c(=S)s1)NC(=O)NCc1ccco1 the results were Avidin bead fluor 2, RGS16-Gao HTS 19*, GSH bead fluor 19, RGS8-Gao 76, RGS7-Gao reg 88, RGS4-Gao reg 74, RGS-Gao 74*, Avidin counter 0, RGS8-Gao confirm 110, RGS7-Gao confirm 105, RGS16-Gao conf 106, RGS4-Gao confirm 103 and RGS19-Gao conf 96.
`Cc1c(Cl)cccc1-n1c(SCC(=O)NCc2ccccc2Cl)nnc1-c1ccncc1` gave Avidin bead fluor 39, RGS16-Gao HTS 99, GSH bead fluor 12, RGS8-Gao 101, RGS7-Gao reg 101 and RGS4-Gao reg 98.
Screening CCOC(=O)C1=C(C)N=C2SC(CC)C(=O)N2C1c1cccc(F)c1 (stereo unspecified) returned GSH bead fluor 19, Avidin counter -2, RGS8-Gao confirm 98, RGS7-Gao confirm 93, RGS16-Gao conf 99, RGS4-Gao confirm 99 and RGS19-Gao conf 98.
`CCn1c(C)cc(/C=C2\SC(=O)N(CC(=O)Nc3ccc(C)c(C)c3)C2=O)c1C` gave Avidin bead fluor -2, RGS16-Gao HTS -95*, GSH bead fluor 14, RGS8-Gao 6.0*, RGS7-Gao reg -28*, RGS4-Gao reg -95*, Avidin counter -1, RGS8-Gao confirm 100, RGS7-Gao confirm 92, RGS16-Gao conf 97, RGS4-Gao confirm 98 and RGS19-Gao conf 96.
For N#Cc1c(C(F)(F)F)cc(C2CC2)[nH]c1=O the results were Avidin bead fluor 85*, RGS16-Gao HTS 106, GSH bead fluor 23, RGS8-Gao 93, RGS7-Gao reg 184*[activator], RGS4-Gao reg 109, RGS-Gao 109*, Avidin counter 1, RGS8-Gao confirm 91, RGS7-Gao confirm 91, RGS16-Gao conf 92, RGS4-Gao confirm 90 and RGS19-Gao conf 79.
`Cc1ccc2[nH]c(O)c(N=NC(=O)CCc3ccccc3)c2c1Br` gave Avidin bead fluor 8, RGS16-Gao HTS 16, GSH bead fluor 13, RGS8-Gao 85, RGS7-Gao reg 88 and RGS4-Gao reg 92.
